# B1: ERVK-21, P62683 (peptide)
# chain: GDTEAWQFPVMLEPMP
# B2: ERVK-9, P63128 (peptide)
# chain: LNPTAPPSRQGSELHE
# B3: ERVK-6, Q7LDI9 (peptide)
# chain: LPQYNNAPPPQAAVQQ
# YAP1 169-207, P46937, sequence (P46937 169-207): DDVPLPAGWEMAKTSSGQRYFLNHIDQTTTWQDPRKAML
# TLN1 309-401, Q9Y490, sequence (Q9Y490 309-401): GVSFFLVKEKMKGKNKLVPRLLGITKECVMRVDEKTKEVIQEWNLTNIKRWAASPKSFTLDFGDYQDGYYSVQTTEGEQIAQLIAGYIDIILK
# TSG101 1-145, Q99816, sequence (Q99816 1-145): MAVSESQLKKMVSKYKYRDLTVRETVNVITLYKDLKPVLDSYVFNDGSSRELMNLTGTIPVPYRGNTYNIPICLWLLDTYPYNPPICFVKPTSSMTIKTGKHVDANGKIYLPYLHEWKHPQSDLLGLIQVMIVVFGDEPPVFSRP
binder,measurement,setting,value
B1,selected by phage display,"TLN1 309-401, Q9Y490",confidence 2 (active)
B2,selected by phage display,"TSG101 1-145, Q99816",confidence 2 (active)
B3,selected by phage display,"YAP1 169-207, P46937",confidence 2 (active)

# — PMC8769072, “Proteome‐scale mapping of binding sites in the unstructured regions of the human proteome” (Molecular Systems Biology, 2022)
